From PubChem
Most compounds without a hit are left out; they make up all but 11% or so of the library.
G9a inh = G9a (human) methyltransferase inhibition; G9a H3K9 monomethylation, AlphaScreen, 2 h; Potency, µM (top dose mostly 102 µM), for inactives: at the top dose activity, negative = inhibition, actives largely listed as inhibitors; 8.8% of 350,000 active; further: potency means the concentration at half of the fitted maximal effect; nearly all actives have a fitted effect of over 75% in size
Target sequence (Q96KQ7 913-1193 limits assumed): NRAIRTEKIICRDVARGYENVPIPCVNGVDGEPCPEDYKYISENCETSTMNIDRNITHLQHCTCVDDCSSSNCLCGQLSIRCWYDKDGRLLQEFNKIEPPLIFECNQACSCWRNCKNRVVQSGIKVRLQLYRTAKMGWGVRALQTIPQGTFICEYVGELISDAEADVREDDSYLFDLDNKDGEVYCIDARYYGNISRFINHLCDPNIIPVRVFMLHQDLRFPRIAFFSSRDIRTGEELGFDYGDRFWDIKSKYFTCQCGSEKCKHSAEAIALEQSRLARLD
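G9a (20 nM) was preincubated 15 min with compound, then reacted 2 h at room temperature with 500 nM biotin-H3K9 peptide and 20 µM SAM. Monomethyl-H3K9 detected by AlphaScreen using anti-H3K9me1 antibody.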
Tau fibril ThT = tau fibrillization inhibition (ThT binding) | P10636 | 2.1% of 270,000 active | Potency, µM (top dose mostly 57.4 µM), for inactives: top-dose activity, negative = inhibition, actives largely listed as inhibitors | recombinant tau K18 P301L, heparin-induced fibrillization, ThT fluorescence | AID 1460; further: potency means the concentration at half of the fitted maximal effect; nearly all actives have a fitted effect of over 55% in size
Target sequence (P10636 561-689 P618L limits assumed): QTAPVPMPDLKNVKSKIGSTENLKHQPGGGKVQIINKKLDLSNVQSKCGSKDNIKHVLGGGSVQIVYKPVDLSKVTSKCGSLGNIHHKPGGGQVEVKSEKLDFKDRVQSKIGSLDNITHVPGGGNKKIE
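Heparin-induced (20 uM) aggregation of recombinant human K18 P301L tau, 15 uM unlabeled with 0.24 uM labeled, pH 7 acetate buffer, 6 hr at 37 C with compound. Fibrils quantified by 30 uM ThT fluorescence after 1 hr ambient incubation.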
Tau fluor cs = counter-screen for tau fibril formation inhibitors. tau K18 P301L Alexa594 fluorescence, heparin fibrillization. Potency, µM (series often up to 57.7 µM), inactives show top-dose activity change, negative = decrease. 0.93% of 280,000 active. AID 1463; further: potency means the concentration at half of the fitted maximal effect; nearly all actives have a fitted effect of over 55% in size
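Human K18 P301L tau (15 uM unlabeled plus 0.24 uM Alexa 594-labeled, final) in 100 mM sodium acetate pH 7 was mixed with compound and 20 uM heparin and incubated 6 hr at 37 C.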
Tau fibril FP = blocks human tau fibril formation measured by polarization; K18 P301L tau heparin fibrillization, Alexa594 FP, 6 h; AID 1468; Potency, µM (series often up to 57.7 µM), without a hit: top-dose activity, negative = inhibition, usual class: inhibitors; 0.39% of 280,000 active; P10636; further: potency means the concentration at half of the fitted maximal effect; nearly all actives have a fitted effect of over 55% in size
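Heparin (20 uM) drove fibril formation of recombinant tau K18 P301L, 15 uM unlabeled with 0.24 uM Alexa 594 label, for 6 hr at 37 C in 100 mM sodium acetate pH 7. Fluorescence polarization (555/632 nm) read 1 hr after 30 uM ThT.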
Sfp PPTase inh = blocks B. subtilis Sfp PPTase activity | Q9F4F7 | Biochemical Sfp PPTase activity, qHTS | Potency, µM, for inactives: largest response in the series, negative = inhibition, usual class: inhibitors | 3.5% of 310,000 active | AID 1490;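 further: the enzyme is Sfp with the accession as filed and its product quenches rhodamine fluorescence; potency means the concentration at half of the fitted maximal effect; 0% = enzyme reaction without inhibitor and -100% = no enzyme wells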
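Buffer: 50 mM Hepes-Na pH 7.6, 10 mM MgCl2, 0.01% Nonidet P-40, 0.01% BSA. Enzyme 15 nM, pre-exposed to compound 15 min; substrates then added and fluorescence change tracked over 30 min.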
Coupling enz = counter-screen for Giardia aldolase inhibitors: coupling enzyme system; coupling enzyme system counterscreen, AmpLite Red fluorescence; activity change, negative = inhibition, % at 58.2 µM, hits read low; 0.67% of 290,000 active; AID 2472; in the data active means activity change below about -30%
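Counterscreen lacking aldolase: glyceraldehyde-3-phosphate coupling-enzyme reagent preincubated 10 min at RT with compound (at 57.5 uM final), then substrate/coupling system with AmpLite Red added; fluorescence read at 525/598 nm after 20 min RT.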
The depositor's hits bear a star; ? = inconclusive; . = no result shown; [ ] = dose if it differs, or a comment. Unless noted, the call rests on the fitted dose curve; in most records, active means well fitted curve in the direction sought with a large enough effect; inconclusive means small, poorly fitted or top-dose-only effect, or another doubt; inactive means no such curve, though single readings can be large; an effect the other way counts as inactive or inconclusive. Unless noted, on the % scale 0 is the no-effect control and ±100 the full control effect.

SMILES	G9a inh	Tau fibril ThT	Tau fluor cs	Tau fibril FP	Sfp PPTase inh	Coupling enz
O=c1c(-c2ccccc2)nc2cnc(N3CCOCC3)nc2n1CCc1ccccc1	22%[0.501 µM]	.	.	.	3%	3
Oc1ccc(/C=N/Nc2ccnc3cc(Cl)ccc23)cc1O	?	10µM*	16µM*[quencher]	13%	?	-8
CC(=O)C1=C(O)C(=O)N(Cc2ccco2)C1c1ccc(F)cc1 (centres undefined)	?	-13%	0%	-7%	45µM*	-3
CCOc1ccccc1NC(=O)c1c2c(nc3ccccc13)C(=O)N(C1CCCCC1)C2	-20%[59 µM]	?	-2%	2%	.	.
O=c1cc(-c2ccc(Cl)c(Cl)c2)[nH][nH]1	2%[59 µM]	3.2µM*	?	?	16%	4
CC1(c2ccccc2)NC(=O)N(NC(=O)CSc2n[nH]c(N)n2)C1=O (centres undefined)	21%[12.7 µM]	-3%	-1%	-2%	7%	-1
COc1ccc(-n2cc(-c3ccccc3)nc2SCC(=O)Nc2ccccc2)cc1Cl	?	-2%	?	?	.	.
CSc1ccc(S(=O)(=O)NCC(=O)OCC(=O)N2CC(C)CC(C)C2)cc1[N+](=O)[O-] (centres undefined)	50µM*	.	.	.	.	.
CC(C(=O)Nc1ccc(F)cc1Cl)N1CCN(S(=O)(=O)c2cccs2)CC1 (centres undefined)	7%[59 µM]	.	.	.	.	.
CC(=O)Nc1ccc(S(=O)(=O)NC2(C(F)(F)F)C(=O)Nc3c2c(=O)[nH]c(=O)n3Cc2ccco2)cc1 (centres undefined)	56µM*	-4%	-2%	1%	10%	3
O=C(COC(=O)c1ccc(S(=O)(=O)N2CCCCC2)cc1)NCc1ccco1	?	-2%	1%	-3%	3%	1
N#Cc1c(SCC(=O)Nc2nncs2)sc2c(O)cc(=O)[nH]c12	?	.	.	.	14µM*	3
CCc1nnc(NC(=O)c2ccc(S(=O)(=O)N(CCOC)CCOC)cc2)o1	4µM*	-9%	-4%	-1%	?	-1
COCCn1nnnc1SCC(=O)c1ccc(F)cc1	?	-5%	1%	10%	?	3
Brc1cccc(-c2nnc3n2CCCCC3)c1	18%[59 µM]	-5%	8%	4%	18%	2
CC(Sc1nc2ccccc2c(=O)[nH]1)C(=O)O (centres undefined)	3.2µM*	-4%	-5%	4%	4%	-1
Cc1ccc(C(=O)[C@@H]2[C@H]3C4COC(O4)C(=O)[C@@H]3[C@H]3C=Cc4ccccc4N32)cc1 (some centres undefined)	.	22µM*	?	?	-28%	-19
O=C(CSc1nnc2ccc(-c3ccncc3)nn12)Nc1ccc(F)cc1	6.3µM*	.	.	.	.	.
CC(C)(C)OC(=O)NC(Cc1ccccc1)C(O)c1ccco1 (centres undefined)	.	.	.	.	2%	0
C=CCOC(=O)N[C@@H](CC(C)C)/C(C(=O)OC)=C(\C)NCc1ccccc1	.	7%	3%	1%	-9%	0
Cc1ccc(C(=O)NC2(C(F)(F)F)N=C(c3ccccc3)N(C3CCCCC3)C2=O)cc1 (centres undefined)	0%[59 µM]	-4%	-16%	-11%	.	.
CCCCCCN1C=CC=C/C1=C/C=C(C#N)C#N	45µM*	9%	6%	2%	?	-11
COC(=O)c1c(-c2cccs2)csc1NC(=O)COc1c(C)ccc(C)c1C	1.4µM*	20µM*	-19%	?	.	.
Cc1ccc2nc(/C(C#N)=C\c3ccc(Oc4ccc([N+](=O)[O-])cn4)cc3)[nH]c2c1	4%[59 µM]	5µM*	?	3%	-6%	1
CSc1ccc(CN(C)C(=O)c2cc(=O)[nH]c3ccccc23)cc1	11%	.	.	.	21%	1
CC(C)(C)N=C1NN=C(c2ccc(S(=O)(=O)N3CCCCC3)cc2)CS1	35µM*	.	.	.	.	.
CC(C)Cc1ccc(S(=O)(=O)Nc2cccnc2)cc1	18%	.	.	.	11%	7
CCOC(=O)c1cccc2c1N[C@@H](c1ccc(F)cc1)[C@H]1CC=C[C@@H]21	10µM*	?	?	-11%	.	.
